Experimental data reported in PubChem BioAssay (NCATS).
Inconclusive results are not listed. The source made the active and inactive calls. Unless noted, the call rests on the fitted dose curve; in most records, active means well fitted curve in the direction sought with a large enough effect; inconclusive means small, poorly fitted or top-dose-only effect, or another doubt; inactive means no such curve, though single readings can be large; an effect the other way counts as inactive or inconclusive.

Columns and labels:
[1] = qHTS to identify inhibitors of the type 1 interferon - major histocompatibility complex class I in skeletal muscle: primary screen against the NCATS Mechanism Interrogation Plate v5.0 (MIPE) Libary (AID 1347411); further: nearly all actives have a fitted effect of over 65% in size; further: potency means the concentration at half of the fitted maximal effect;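 on activity change, negative = inhibition: plate controls were vehicle for no effect and reference inhibitor for full effect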
Method in brief: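 Cells were genome-edited human myoblasts carrying a HiBit tag on endogenous HLA-B. They were treated with IFN-beta (4.0 ng/ml) and titrated compounds (top 46 uM) for 24 hrs before lytic HiBiT detection.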

[2] = Primary qHTS for inhibitors of nuclear receptor binding SET domain protein 2 (NSD2) in an isogenic RCH-ACV NSD2 p.E1099K mutant (9B) (AID 1645876); further: nearly all actives have a fitted effect of over 70% in size; further: potency means the concentration at half of the fitted maximal effect
[3] = Primary qHTS for inhibitors of nuclear receptor binding SET domain protein 2 (NSD2) in an RCH-ACV wild type WT cells (2C) (AID 1645877); further: nearly all actives have a fitted effect of over 70% in size; further: potency means the concentration at half of the fitted maximal effect
[4] = target: Glutathione peroxidase 1 (Homo sapiens) (UniProt P07203); assay: Primary qHTS Assay for Inhibitors of Recombinant Selenoprotein Glutathione Peroxidase 1 (GPX1) (AID 1845191); further: nearly all actives have a fitted effect of over 65% in size
Glutathione peroxidase 1 (Homo sapiens), sequence (P07203 whole entry, looked up): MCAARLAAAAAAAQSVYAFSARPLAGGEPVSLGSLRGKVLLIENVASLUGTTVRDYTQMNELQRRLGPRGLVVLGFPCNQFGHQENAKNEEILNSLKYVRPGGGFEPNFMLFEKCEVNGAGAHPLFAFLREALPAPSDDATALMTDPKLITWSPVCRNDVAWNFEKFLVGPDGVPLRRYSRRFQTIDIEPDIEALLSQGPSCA
Method in brief: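 Recombinant GPX1 (10 nM final) was preincubated with compound for 30 min at room temperature, then reacted with 1 mM GSH, 0.5 mM CHP, 0.5 mM NADPH and 100 nM glutathione reductase; NADPH fluorescence (340/450 nm) was read at 0 and 15 min.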

[5] = target: Phospholipid hydroperoxide glutathione peroxidase GPX4 (Homo sapiens) (UniProt P36969); assay: Primary qHTS Assay for Inhibitors of Recombinant Selenoprotein Glutathione Peroxidase 4 (GPX4) (AID 1845192); conditions: outcome: dose series up to 50 µM unless noted; further: on the % scale 0 is the no-effect control and ±100 the full control effect; nearly all actives have a fitted effect of over 65% in size
Phospholipid hydroperoxide glutathione peroxidase GPX4 (Homo sapiens), sequence (P36969 whole entry, looked up): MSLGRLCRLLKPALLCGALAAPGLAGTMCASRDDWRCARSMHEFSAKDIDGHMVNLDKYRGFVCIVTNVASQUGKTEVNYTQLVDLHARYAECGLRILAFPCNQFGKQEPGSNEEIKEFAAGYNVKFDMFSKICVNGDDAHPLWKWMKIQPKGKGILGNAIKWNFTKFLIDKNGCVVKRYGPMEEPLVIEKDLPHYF
Method in brief: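 GR-coupled readout: 100 nM GR, 1 mM GSH, 0.5 mM NADPH; NADPH fluorescence (ex 340/em 450 nm) read at t=0 and after 15 min RT. GPX4 200 nM, preincubated 30 min with compound; substrate 0.5 mM CHP.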

[6] = qHTS drug screen for cell cycle checkpoint inhibitors in PARPi-resistant BRCA-mutant ovarian cancer cell lines. (AID 1963452; calls by dose curve; further: potency means the concentration at half of the fitted maximal effect); conditions: PEO1/OlaR viability, CellTiter-Glo luminescence, 96 h; for Z-AUC: stronger effect = lower value
Method in brief: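 PEO1, PEO4 and PEO1/OlaR ovarian cancer cells, 600 per well, exposed 96 h at 37C to a dilution series. Viability read by CellTiter-Glo luminescence, normalized to DMSO and empty wells; activity summarized as Z-AUC.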

[7] = qHTS assay to identify inhibitors of the type 1 interferon - major histocompatibility complex class I in skeletal muscle: Counter screen cell viability and HiBit confirmation (AID 1347412); conditions: iHSKM muscle cells + IFN-b, HiBiT or CellTiter-Glo, 24 h; for activity change, negative = inhibition: at 45.9 µM (top of the series); further: potency means the concentration at half of the fitted maximal effect; on activity change, negative = inhibition: on the % scale 0 is the no-effect control and ±100 the full control effect; on all read-outs here: nearly all actives have a fitted effect of over 60% in size
Method in brief: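 HLA-B*08:01–HiBiT knock-in immortalized human myoblasts (C25cl48) stimulated with 4.0 ng/ml human IFN-beta and dosed with compound in a 12-point 1:3 titration (top final 46 uM). After 24 hrs at 37 C, HiBiT lytic luminescence or CellTiter Glo ATP read out.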

[8] = target: Cytochrome P450 2D6 (Homo sapiens) (UniProt P10635); assay: Cytochrome P450 family 2 subfamily D member 6 (CYP2D6) small molecule antagonists: luciferase biochemical (cell-free) qHTS assay (AID 1645840; active means well fitted curve in the direction sought with a large enough effect in the repeat runs; an effect the other way counts as inactive or inconclusive; further: on the % scale 0 is the no-effect control and ±100 the full control effect; nearly all actives have a fitted effect of over 55% in size)
Cytochrome P450 2D6 (Homo sapiens), sequence (P10635 whole entry, looked up): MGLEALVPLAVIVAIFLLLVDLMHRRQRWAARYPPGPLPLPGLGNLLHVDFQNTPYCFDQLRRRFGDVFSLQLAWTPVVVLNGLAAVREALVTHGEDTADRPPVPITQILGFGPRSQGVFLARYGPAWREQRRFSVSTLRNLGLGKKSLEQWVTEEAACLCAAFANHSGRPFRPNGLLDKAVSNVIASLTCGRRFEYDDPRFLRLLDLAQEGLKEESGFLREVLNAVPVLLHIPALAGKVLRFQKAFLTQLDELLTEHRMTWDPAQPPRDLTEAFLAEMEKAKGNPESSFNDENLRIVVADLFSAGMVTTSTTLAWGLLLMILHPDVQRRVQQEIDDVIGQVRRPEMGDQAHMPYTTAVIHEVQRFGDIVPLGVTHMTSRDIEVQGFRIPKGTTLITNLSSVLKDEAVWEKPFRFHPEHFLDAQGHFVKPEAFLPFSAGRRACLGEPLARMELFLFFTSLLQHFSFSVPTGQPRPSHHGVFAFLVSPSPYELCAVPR
Method in brief: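 P450-Glo luminescent screen: recombinant CYP2D6 enzyme–proluciferin substrate mix preincubated with compound 10 min at room temperature, then NADPH regeneration added for 1 h at room temperature. Detection reagent added for 20 min; luciferin light read as relative luminescence units.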

[9] = qHTS Assay for Lipid Storage Modulators (AID 1519; calls by dose curve; on activity change, negative = inhibition: on the % scale 0 is the no-effect control and ±100 the full control effect); conditions: Drosophila S3 cells, BODIPY lipid droplet/cell ratio, laser cytometry, cells loaded with oleic acid
Method in brief: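 Cells seeded at 5,000 per well were treated with compounds over a concentration series and loaded with oleic acid (400 uM, as added). Lipid droplet fluorescence (488 nm excitation, 500-530 nm channel) was read by laser-scanning cytometry and normalized to 20 uM Triacsin C.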

[10] = measured here: PEO1 parental Z-AUC

Row | SMILES | Potency [1] | Potency [2] | Potency [3] | Potency [4] | Potency [5] | Z-AUC [6] | Z-AUC [6, 10] | Z-AUC ([6]; measured here: PEO4 Z-AUC) | activity change, negative = inhibition ([7]; HiBiT) | Potency [8] | Potency [6] | Potency ([7]; HiBiT) | activity change, negative = inhibition ([7]; Viability) | activity change, negative = inhibition ([9]; at 57.5 µM (top of the series)) | max response ([9]; measured here: cell count channel max response) [%] | max response ([9]; measured here: lipid channel max response) [%]
1 | COc1nc(OCc2cccc(-c3ccccc3)c2C)ccc1CNCCNC(C)=O | 16500 nM (active) | 7420 nM (active) | 7420 nM (active) | inactive | inactive | -0.638 (inactive) | -0.646 | -0.574 | -16.7% (inactive) |  |  |  |  |  |  | 
2 | C[C@H](CCC(=O)O)[C@H]1CC[C@H]2[C@@H]3[C@@H](O)C[C@@H]4C[C@H](O)CC[C@]4(C)[C@H]3CC[C@]12C | inactive | inactive | inactive | inactive | inactive | 0.396 (inactive) | 1.43 | 1.41 |  | inactive |  |  |  |  |  | 
3 | CO[C@H]1/C=C\C=C(\C)C(=O)NC2=CC(=O)C(NCCN(C)C)=C(C[C@@H](C)C[C@H](OC)[C@H](O)[C@@H](C)/C=C(/C)[C@@H]1OC(N)=O)C2=O | 46.6 nM (active) | 332 nM (active) | 235 nM (active) | inactive | inactive |  | -2.33 | -1.76 |  |  | 219 nM (active) | 17.6 nM (active) |  |  |  | 
4 | CC(=O)NCC(=O)N1[C@@H]2CC[C@H]1c1ccc(Nc3ncc(C(F)(F)F)c(NC4CCC4)n3)cc12 | 4660 nM (active) | 590 nM (active) | 166 nM (active) |  | inactive | -0.104 (inactive) | -0.113 | -0.17 |  |  |  | 3130 nM (active) | -29.6% (inactive) |  |  | 
5 | COC1=C(OC)C(=O)C(C/C=C(\C)CC/C=C(\C)CC/C=C(\C)CC/C=C(/C)CC/C=C(\C)CC/C=C(\C)CC/C=C(\C)CC/C=C(\C)CC/C=C(\C)CCC=C(C)C)=C(C)C1=O | inactive | inactive | inactive |  |  |  |  |  |  |  |  |  |  | 8.3% (inactive) | 17.1 | 27.6
